High-throughput results as filed in PubChem BioAssay.
A selection: hits, their analogues and other compounds. The true share with any hit is near 4%.
HIF-2a inh = blocks HIF-2a reporter activity; AID 624352; inhibition, % at 18.8 µM; 786-0 RCC cells HIF-2a reporter, luciferase luminescence, overnight; 360,000 tested, 0.72% active;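 active means inhibition of the luminescence signal of 40% or more relative to plate controls, in a single-dose primary screen at 18.75 µM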
CF NFkB block = inhibitors of cystic fibrosis induced NF-kB; inhibition, % at 5 µM; 360,000 tested, 0.86% active; KKLEB NF-kB-GFP reporter, PAF-induced, GFP fluorescence overnight;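 active means at least 50% inhibition at 5 µM, scaled per plate between neutral and stimulator controls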;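 further: PAF is a Pseudomonas aeruginosa culture filtrate used as stimulus; plate controls were PAF-stimulated DMSO wells for no effect and unstimulated DMSO wells for full effect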
Peg3 promoter = inhibitors of Peg3 promoter. HeLa PEG-Prom luciferase reporter, luminescence, overnight. inhibition, % at 20 µM. 360,000 tested, 1.7% active;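 active means inhibition of at least 50% at 20 µM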
TROY signal inh = blocks TROY-dependent signaling in reporter cells | Q293 LMP1-TROYcd NF-kB luciferase reporter, 4 h | inhibition, % at 10 µM | 360,000 tested, 0.98% active;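 active means compounds whose plate-normalised and pattern-corrected inhibition of the luciferase reporter signal at the single screening dose is 50% or more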
TWEAK-Fn14 inh = inhibitors of TWEAK-Fn14 interaction signaling | inhibition, % at 10 µM | TWEAK-stimulated Fn14 reporter cells, luciferase luminescence, 8 h | 360,000 tested, 2% active; in the data active means inhibition above about 50%
KKLEB cytotox = reduces viability of KKLEB cystic fibrosis airway cells | KKLEB CF airway cells viability, ATPlite luminescence, overnight; stronger effect = lower value; cells stimulated with P. aeruginosa culture filtrate | AID 602141 | activity change (cytotoxicity), % at 5 µM | 360,000 tested, 0.36% active;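 active means corrected activity change at or below -50% at 5 µM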
* hit, by the source's call; . = not tested or not shown.

SMILES	HIF-2a inh	CF NFkB block	Peg3 promoter	TROY signal inh	TWEAK-Fn14 inh	KKLEB cytotox
Oc1cccnc1Sc1cccc(C(F)(F)F)c1	-201.2	11.1	-324.1	9.8	-9.4	-15.9
O=C(CN1CCCCC1)N/N=C/c1ccccc1Br	-3.0	18.2	18.5	-1.8	14.6	-4.9
COc1cc(NC(=O)c2ccco2)c(C(=O)OCC(=O)c2c[nH]c3ccccc23)cc1OC	-0.2	5.3	75.0*	-8.1	10.4	-10.8
O=C(NC(=S)Nc1ccccc1N1CCCCC1)c1ccco1	-6.2	-11.5	28.3	-12.9	26.8	-4.6
CCOC(=O)c1cc2c(n(-c3ccccc3)c1=O)CC(C)(C)CC2=O	11.1	-15.6	9.5	-0.8	-3.1	8.4
O=C(/C=C/Nc1ccc(F)cc1F)c1cccs1	-6.6	-13.1	12.3	10.4	60.1*	-67.8*
COc1cc(O)ccc1/C=N/NC(=O)c1ccc([N+](=O)[O-])cc1	16.0	1.6	5.6	-8.6	-9.1	-11.4
COc1ccccc1N1CCN(c2ncc(C(=O)N3CCN(c4cccc(Cl)c4)CC3)c3ccccc23)CC1	8.6	2.3	31.0	-5.6	80.4*	-13.8
COc1ccc(NC(=S)c2ccc3ccccc3n2)cc1	-223.5	-46.4	-318.2	-28.8	-13.2	10.8
O=C(NC(CSCc1ccccc1)C(=O)N/N=C/c1ccc(O)cc1O)c1ccc([N+](=O)[O-])cc1 (stereo not given)	13.3	9.6	51.4*	4.6	-9.2	13.3
Clc1ccccc1OCc1nn2c(-c3ccncc3)nnc2s1	2.1	14.5	-8.8	0.7	-15.4	-12.4
COc1ccccc1N1CCN(C(=O)CCCNC(=O)Cn2cnc3sc(C)c(C)c3c2=O)CC1	14.1	5.8	-0.7	1.7	-5.8	-0.4
O=C(NCc1ccco1)C1CCN(C(=O)c2cc3sccc3n2Cc2ccc(F)cc2)CC1	-6.9	5.2	4.9	0.7	19.2	-4.5
Cc1nnc(N2CCCC(C(=O)Nc3cc(F)ccc3F)C2)c2nn(-c3ccccc3)c(C)c12 (stereo not given)	18.5	14.3	17.9	53.0*	38.7	-0.8
CC1CN(c2ccc([N+](=O)[O-])c(NCCOc3ccc(Cl)cc3)c2)CC(C)N1 (stereo not given)	-15.9	-11.0	77.5*	-106.0	-101.4	-17.6
Cn1c(=O)c([N+](=O)[O-])c(NC2CCS(=O)(=O)C2)c2ccccc21 (stereo not given)	10.1	4.2	11.1	-4.4	15.6	2.6
O=C(/C=C/Nc1ccccc1)c1ccccc1	-131.2	3.7	-250.1	-22.5	36.6	-11.6
COc1ccc(OC)c2c1C(=O)C(Cl)=C(Cl)C2=O	94.1*	89.6*	107.0*	53.5*	93.6*	-54.5*
CCC1CCCCN1CC(=O)c1c(C)[nH]c2ccccc12 (stereo not given)	12.0	-6.7	-10.7	-6.5	24.4	2.8
O=C(C=Cc1cccs1)c1cccs1	-69.7	13.9	-116.0	-44.3	6.9	-11.9
Cn1c(C=O)c(-c2ccc3cc[nH]c3c2)c2ccccc21	-25.7	44.2	-24.9	33.6	65.9*	-16.9
NS(=O)(=O)c1ccc(N2CCN(C(=O)c3ccco3)CC2)nc1	7.2	14.4	51.1*	-5.3	-1.2	-3.2
COc1ccc(/C=N/Nc2nc(-c3cccc(S(=O)(=O)N4CCCC4)c3)cs2)cc1OC	-38.1	-17.0	-20.0	17.0	12.9	-3.8
CCn1nnc(NC(=O)c2ccc([N+](=O)[O-])o2)n1	-28.6	67.9*	24.7	-13.6	7.3	0.0
CCN(Cc1ccccc1)S(=O)(=O)c1ccc(C(=O)N(CCCN(C)C)c2nc3c(C)c(C)ccc3s2)cc1	-2.3	30.0	92.9*	7.6	-28.8	-23.9
SMILES	HIF-2a inh	CF NFkB block	Peg3 promoter	TROY signal inh	TWEAK-Fn14 inh	KKLEB cytotox
C/C(=N\NC(=O)c1cccs1)C(C)(C)C	-5.6	-15.1	-3.7	-80.3	-12.0	-1.4
Cc1ccc2[nH]c(C(=O)NN=C3CCCCC3)c(-c3ccccc3)c2c1	16.5	9.2	12.8	27.5	50.9*	-4.3
CC(C)Cn1c(=O)c(C(=O)Nc2ccccc2S(N)(=O)=O)c(O)c2ccccc21	-12.1	-5.9	-2.5	42.7	30.9	-5.9
Cc1cc(C)cc(C(=O)Nc2c3c(nn2C(C)(C)C)CS(=O)(=O)C3)c1	13.8	9.2	0.8	6.5	8.1	-1.6
CSc1ccc2c(c1)N(CCC1CCCCN1C)c1ccccc1S2 (stereo not given)	-18.6	28.6	99.1*	-7.3	-15.4	-8.7
CC(Nc1cccc2ccccc12)C(=O)N/N=C/c1ccccn1 (stereo not given)	-3.3	-1.7	27.0	-4.7	54.9*	-11.5
CCOc1ccc(N=C2C(=O)N(CN3CCOCC3)c3ccccc32)cc1	-10.4	1.7	-11.1	-32.1	-0.3	6.6
Cc1ccc(C)c(NC(=O)c2ccccc2O)c1	-155.1	-0.7	-103.0	-24.7	-5.4	4.4
CN(c1cccc(NC(=O)c2ccc(N(C)S(=O)(=O)c3ccccc3)cc2)c1)S(C)(=O)=O	22.0	-2.6	38.0	31.3	41.7	4.2
NC(Cc1ccc(F)cc1)c1csc(Nc2ccc(C(=O)c3ccccc3)cc2)n1 (stereo not given)	-6.6	40.6	91.5*	36.2	32.8	-38.2
COc1cc2c3nnc(-c4ccc(F)cc4)c-3cn(Cc3ccc(F)cc3)c2cc1OC	0.2	-200.8	97.8*	-60.3	-229.3	-21.3
CCCC(=O)Nc1nn(C)c2nc3ccc(C)cc3cc12	3.5	-16.4	12.7	-17.2	30.7	4.5
O=C1CCC(C(=O)OCC(=O)c2ccccc2)N1 (stereo not given)	8.9	6.6	-8.0	10.0	3.6	-6.0
COC(=O)C(NS(=O)(=O)c1ccc(C)cc1)c1ccccc1 (stereo not given)	13.7	4.2	15.0	1.3	-1.1	-14.2
COc1ccccc1-c1ccc2c(c1)C(C)(Cc1cc(Cl)ccc1C(F)(F)F)C(=O)N2 (stereo not given)	-8.7	10.8	78.5*	7.8	9.6	-0.1
CC[n+]1ccc(/C=C/c2ccc(N(C)C)cc2)c2ccccc21	26.6	-50.2	50.0	46.8	35.7	-12.8
O=C(Nc1ccc(N2CCOCC2)cc1)c1cn2ccccc2n1	-1.1	0.5	23.2	23.9	67.7*	2.2
COC(=O)c1c(NC(=O)C(Cl)Cl)sc2c1C(C(=O)OC)CC2 (stereo not given)	19.1	-6.2	80.5*	6.7	20.7	1.4
O=C(COC(=O)c1cc(Cl)ccc1Cl)NCCN1C(=O)CSC1=O	5.5	20.8	-4.9	-6.5	-4.5	1.0
NC(=O)c1nsc(C(=O)N(c2ccccc2)C(C(=O)NCc2ccc(F)cc2)c2ccco2)c1N (stereo not given)	12.5	-17.3	31.4	0.0	1.3	-8.7
NC(=O)CSc1nnc2sc3ccccc3n12	5.5	-8.7	8.4	.	85.0*	0.7
CC(=O)c1ccc(N2CCN(S(=O)(=O)c3c(C(=O)N4CCCCC4)c(C)n(C)c3C)CC2)cc1	-18.1	-1.1	-8.3	-15.3	-18.9	4.6
Cc1cc(=O)oc2c3c(cc(OCC(=O)N[C@@H](C)C(=O)O)c12)OC(C)(C)CC3	10.9	3.6	11.9	-15.7	76.4*	9.9
C=CCn1c(-c2cccc(OC)c2OC)n[nH]c1=S	10.8	23.5	11.5	-4.2	-4.6	4.6
COc1ccnc(Oc2ccccc2)c1C(=O)N/C=N/OCc1ccc(F)cc1Cl	-12.2	39.5	56.9*	2.5	19.0	-25.8
